Test results as given in PubChem BioAssay AID623946 (Vanderbilt Specialized Chemistry Center, 2012).
Active and inactive are the calls of the source.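 Rule for the calls: active = compounds whose rat M5 calcium response changes with dose, giving a fitted curve judged by the depositor; inactive = the rest, with no dose-dependent response.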

Each compound was assayed against Muscarinic acetylcholine receptor M5 (Rattus norvegicus) (UniProt P08911) (assay: off-target potentiation of rat M5 ACh response – CHO-K1 cells, calcium fluorescence, ACh EC20, selectivity assay for M4 PAM optimization project, SAR follow-up (AID 623946)). Details: CHO-K1 rM5, calcium fluorescence; series mostly up to 30 µM.
Chain of Muscarinic acetylcholine receptor M5 (Rattus norvegicus) (P08911 whole entry, looked up): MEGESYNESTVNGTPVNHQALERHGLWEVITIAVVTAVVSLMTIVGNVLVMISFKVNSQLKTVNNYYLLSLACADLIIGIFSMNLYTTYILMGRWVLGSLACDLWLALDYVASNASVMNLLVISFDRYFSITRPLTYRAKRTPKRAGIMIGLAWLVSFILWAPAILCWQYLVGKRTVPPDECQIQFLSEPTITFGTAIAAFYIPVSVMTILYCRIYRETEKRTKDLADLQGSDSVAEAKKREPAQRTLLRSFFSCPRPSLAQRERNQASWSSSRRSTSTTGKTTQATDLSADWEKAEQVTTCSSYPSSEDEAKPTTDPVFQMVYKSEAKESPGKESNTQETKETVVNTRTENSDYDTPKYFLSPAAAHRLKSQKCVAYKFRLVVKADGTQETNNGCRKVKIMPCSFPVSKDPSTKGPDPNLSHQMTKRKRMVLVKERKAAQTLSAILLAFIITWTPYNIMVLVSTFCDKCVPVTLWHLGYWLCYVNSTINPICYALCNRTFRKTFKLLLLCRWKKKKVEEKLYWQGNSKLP

outcome, inactive:
Cc1nc2sc(C(=O)NCCc3ccncc3)c(N)c2c(C)c1Cl
Cc1nc2sc(C(=O)NC3CC3)c(N)c2c(C)c1Cl
Cc1nc2sc(C(=O)NCc3ccncc3)c(N)c2c(C)c1Cl
COc1ccc(C)c2sc(NC(=O)c3ccncc3)nc12
Cc1nc2sc(C(=O)NCc3nccs3)c(N)c2c(C)c1Cl
Cc1nc2sc(C(=O)NCc3ccc4c(c3)OCO4)c(N)c2c(C)c1Cl
Cc1nc2sc(C(=O)NCc3ccccc3)c(N)c2c(C)c1Cl
Cc1nc2sc(C(=O)NCc3ccncn3)c(N)c2c(C)c1Cl
Cc1nc2sc(C(=O)NCc3cccc(F)c3F)c(N)c2c(C)c1Cl
Cc1nc2sc(C(=O)NCc3cccnc3)c(N)c2c(C)c1Cl
